In the library only some 11% were active in any assay of this set; here they are far more common.
PNC assembly inh = blocks assembly of the perinucleolar compartment; 3.1% of 140,000 active; PC3M PTB-GFP, PNC prevalence imaging, 16 h; stronger effect = lower value; activity change (PNC), negative = inhibition, % at 10 µM;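 active = readout at or below -70, meaning at least 70% loss of cells showing the perinucleolar compartment, a nuclear body marking cancer cells; inconclusive = readout between -30 and a set limit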
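Read-out is percentage of cells bearing a perinucleolar compartment, from automated 20x imaging of fixed, Hoechst-stained PC3M PTB-GFP cells. Cells were seeded 4 h, then exposed 16 h to compound (23 nl of library stock) in duplicate plates.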
HPGD inh = inhibitors of human 15-hydroxyprostaglandin dehydrogenase (HPGD) | Potency, µM, most hits filed as inhibitors | purified HPGD, NADH fluorescence kinetic, PGE2 substrate | AID 894 | P15428 | 4.3% of 150,000 active; active = well fitted inhibition curve with a large enough effect, not every such curve was filed as active; inconclusive = small, poorly fitted or top-dose-only effect, or another doubt; inactive = no such curve, though single readings can be large or run the other way
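NADH formation kinetics: reaction with 30 uM PGE2 and 1 mM NAD+ (final), 20 nM enzyme, Tris-HCl pH 8 with Tween 20, after 15 min compound preincubation at room temperature. Fluorescence change, last versus first of five reads.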
ALDH1A1 block = blocks purified human ALDH1A1 activity; Purified ALDH1A1, NADH fluorescence, propionaldehyde substrate; 7.3% of 220,000 active; Potency, µM (doses to about 75.3 µM), hits mostly inhibitors; P00352; AID 1030; active = well fitted inhibition curve with a large enough effect, not every such curve was filed as active; inconclusive = small, poorly fitted or top-dose-only effect, or another doubt; inactive = no such curve, though single readings can be large or run the other way
Target sequence (P00352 whole entry, looked up): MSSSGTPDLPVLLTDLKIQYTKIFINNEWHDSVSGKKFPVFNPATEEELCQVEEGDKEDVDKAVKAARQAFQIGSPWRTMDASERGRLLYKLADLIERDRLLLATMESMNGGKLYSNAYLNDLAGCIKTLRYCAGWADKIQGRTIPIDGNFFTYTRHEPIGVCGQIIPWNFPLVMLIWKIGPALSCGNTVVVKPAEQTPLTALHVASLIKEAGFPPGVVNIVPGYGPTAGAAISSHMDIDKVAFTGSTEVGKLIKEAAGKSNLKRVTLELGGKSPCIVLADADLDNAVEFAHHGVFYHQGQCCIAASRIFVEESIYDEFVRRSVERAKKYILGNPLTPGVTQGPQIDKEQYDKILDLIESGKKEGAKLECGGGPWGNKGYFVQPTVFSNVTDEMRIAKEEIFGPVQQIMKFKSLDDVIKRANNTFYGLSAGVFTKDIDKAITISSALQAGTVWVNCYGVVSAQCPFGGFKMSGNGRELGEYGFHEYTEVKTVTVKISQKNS
CBFb RUNX1 block = CBF-beta/RUNX1 interaction disruption; AlphaScreen CBFb-His/RUNX1-biotin binding, biochemical; Potency, µM (doses to about 59.8 µM), actives largely listed as inhibitors; 230,000 tested, under 10 active
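AlphaScreen binding: CBFb-His and RUNX1-biotin (30 nM each) preincubated 20 min, compound added for 15 min, then nickel and streptavidin beads for 90 min, all at room temperature. Disruption of the interaction by any mechanism counts as activity.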
HTT ATP protect = cytoprotection in Huntington HTT-Q103 PC12 cell model; PC12 HTT-Q103 induced, cytoprotection, ATP luminescence, 40 h; Potency, µM (titrated, usually from 56.4 µM), hits mostly activators; 0.14% of 230,000 active; AID 1471; note: nearly all actives have a fitted effect of over 45% in size
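ATP quantification (ATPlite) reports survival of PC12 cells in which tebufenozide, 100 nM final, switches on Htt exon 1 with 103 glutamines linked to GFP; compounds are titrated.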
HTT aggregate = inhibitors of mutant huntingtin aggregate formation in PC12 cells; PC12 HttQ103-GFP aggregates, Acumen cytometry, 40 h; Potency, µM (titrated, usually from 46.1 µM), actives largely listed as inhibitors; 1.1% of 220,000 active; note: nearly all actives have a fitted effect of over 60% in size
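Compounds (qHTS titration) were added to PC12 cells expressing an ecdysone-driven HTT exon 1 Q103–GFP fusion after induction with 100 nM tebufenozide. Aggregate formation was measured as GFP objects in cell lysates.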
Hits are given with their value; n = inactive; u = inconclusive; x = no result given; [ ] = remark or other dose. Unless noted, calls come from the whole dose curve; as a rule, active = well fitted curve in the direction sought with a large enough effect; inconclusive = small, poorly fitted or top-dose-only effect, or another doubt; inactive = no such curve, though single readings can be large; an effect the other way counts as inactive or inconclusive.

SMILES | PNC assembly inh | HPGD inh | ALDH1A1 block | CBFb RUNX1 block | HTT ATP protect | HTT aggregate
Cc1cc(C(=O)OCC(=O)c2ccc3c(c2)OCCO3)c(C)o1 | u | 20µM | u | n | n | n
Cc1cc(Sc2ncnc(N)c2[N+](=O)[O-])ncn1 | x | x | n | n | n[10 µM] | 4.5µM
Cc1ccccc1CNc1ccc(C(CC(N)=O)NC(=O)c2ccc(Br)cc2)cc1[N+](=O)[O-] (centres undefined) | x | x | x | n | n[10 µM] | n[9.22 µM]
C[N+](C)(CC#Cc1ccccc1)CC(=O)c1ccc(Cl)cc1 | -90 | n | n | n | n[10 µM] | n
COc1ccc2c(c1)[C@]1(C)CCC[C@](C)(CO)[C@@H]1CC2 | x | x | x | x | n | x
COc1ccc2cc(C(=O)Nc3ccc(O)cc3)sc(=O)c2c1OC | n | 25.1µM | n | n | n[10 µM] | n
N#CC1=C(N)C(C#N)(C#N)C(c2ccncc2)C2CN(C(=O)OCc3ccccc3)CC=C12 (centres undefined) | -118.9 | n | u | n | n[10 µM] | n
O=C(O)CCc1c(C(=O)O)[nH]c2cc(Cl)cc(Cl)c12 | x | x | x | n | x | x
Cc1cc(NS(=O)(=O)c2ccc(NC(=O)CCCC(=O)O)cc2)nc(C)n1 | -88.4 | n | n | n | n | n
NC(=S)NCCC[C@@H](N)C(=O)O | x | x | x | x | n[1.9 µM] | x
CCCCCCCCCc1nc2sc3c(c2c(=O)n1NC(=O)c1ccc([N+](=O)[O-])cc1)CC(C)(C)OC3 | u | n | 7.1µM | n | n[10 µM] | n
O=C(OCn1nnc2ccccc2c1=O)C1CCN(S(=O)(=O)c2cccs2)CC1 | -100 | n | n | n | n[10 µM] | n
O=C(O)COCc1nc2ccccc2[nH]1 | n | x | n | n | n[10 µM] | n
CC(/C=N/NC(=O)c1cccs1)=C\c1ccco1 | x | x | 7.94µM | n | n | n
Cc1ccc(S(=O)(=O)/N=C/N(C)C)cc1 | n | n | n | n | x | n
Cc1ccc(Nc2nnc(SCC(=O)NCCN3C(=O)CSC3=O)s2)cc1C | u | x | 18µM | n | n[10 µM] | n
COc1cc2c(c(OC)c1OC)-c1ccc(OC)c(=O)cc1[C@@H](NC=O)CC2 | x | x | x | n | x | x
CNc1ncncc1-c1ccccc1C | x | x | n | x | n | x
Cc1ccc(-n2ncc(C(=O)N3CCc4ccccc4C3)c2NC(=O)c2ccco2)cc1C | n | u | 1µM | n | n[0.074 µM] | n
CCN(CC(=O)N1CCN(C)CC1)S(=O)(=O)c1ccc(Cl)cc1 | -107 | n | n | n | n | u
COc1ccc(C(=O)c2sc3nc(C)cc(-c4cccs4)c3c2N)cc1OC | -81.7 | n | n | u | n[10 µM] | n
Cc1ccc(-c2ccc(/C=N/O)o2)cc1[N+](=O)[O-] | x | x | 3.16µM | n | n | n
COc1cccc(NS(=O)(=O)c2ccc(S(=O)(=O)N3CCOCC3)cc2)c1 | u | n | n | n | n | n
Brc1nnc2n1-c1ccccc1Sc1ccccc1-2 | n | u | n | n | n[1.9 µM] | n
CN(C)C(=O)c1ccc(-c2nc(Nc3ccccc3)c3ccccc3n2)cc1 | x | x | n | x | n | x
SMILES | PNC assembly inh | HPGD inh | ALDH1A1 block | CBFb RUNX1 block | HTT ATP protect | HTT aggregate
COC(=O)c1ccc(S(=O)(=O)NCCSc2nnc3c4ccccc4n(C)c3n2)cc1 | n | u | 15.8µM | n | n | n
COc1ccccc1CNC(=O)CSc1ccc(C)cc1 | u | 14µM | n | n | x | n
Nn1c(SCC(=O)Nc2ccc3c(c2)OCO3)nnc1-c1ccncc1 | n | n | n | n | n | u
CC(C(=O)N1CCCCC1)N1C(=O)c2ccccc2C1=O (centres undefined) | n | n | u | n | n | 31.6µM
Cc1ccc(SCCC(=O)NCC2CCCO2)cc1 (centres undefined) | -115 | 16µM | n | n | n[10 µM] | u
CC/C(=N/NC(=O)c1ccc(Br)o1)c1ccc(Cl)cc1 | u | n | n | n | n[10 µM] | n
S=C1NCN(Cc2ccco2)CN1Cc1ccco1 | x | x | u | n | n[10 µM] | n[9.22 µM]
N#C/C(=C(/O)CCl)c1nnc2n1CCCCC2 | x | x | u | n | n | n
NC(C(=O)O)C(O)c1ccc(O)c(O)c1 (centres undefined) | x | x | x | x | n | n

Assay outcomes deposited in PubChem by National Center for Advancing Translational Sciences (NCATS).
